# From publication PMC4336329 (PLoS ONE, 2015)
# Out of some 310,000 compounds screened, about 14,000 (4.5%) showed an effect of 50% or more. The effect is printed as a negative number. Shown is part of a subset that was picked to be rich in strong results.
# Biological target: human ether-à-go-go-related gene (hERG) potassium channel (human, UniProt Q12809)
# Assay: primary screen, population patch clamp on CHO cells stably expressing hERG; higher = less effect of the substance
# 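Also: peak tail current of the secondary pulse compared with the same well before compound.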
# human ether-à-go-go-related gene (hERG) potassium channel, sequence (Q12809 whole entry, looked up): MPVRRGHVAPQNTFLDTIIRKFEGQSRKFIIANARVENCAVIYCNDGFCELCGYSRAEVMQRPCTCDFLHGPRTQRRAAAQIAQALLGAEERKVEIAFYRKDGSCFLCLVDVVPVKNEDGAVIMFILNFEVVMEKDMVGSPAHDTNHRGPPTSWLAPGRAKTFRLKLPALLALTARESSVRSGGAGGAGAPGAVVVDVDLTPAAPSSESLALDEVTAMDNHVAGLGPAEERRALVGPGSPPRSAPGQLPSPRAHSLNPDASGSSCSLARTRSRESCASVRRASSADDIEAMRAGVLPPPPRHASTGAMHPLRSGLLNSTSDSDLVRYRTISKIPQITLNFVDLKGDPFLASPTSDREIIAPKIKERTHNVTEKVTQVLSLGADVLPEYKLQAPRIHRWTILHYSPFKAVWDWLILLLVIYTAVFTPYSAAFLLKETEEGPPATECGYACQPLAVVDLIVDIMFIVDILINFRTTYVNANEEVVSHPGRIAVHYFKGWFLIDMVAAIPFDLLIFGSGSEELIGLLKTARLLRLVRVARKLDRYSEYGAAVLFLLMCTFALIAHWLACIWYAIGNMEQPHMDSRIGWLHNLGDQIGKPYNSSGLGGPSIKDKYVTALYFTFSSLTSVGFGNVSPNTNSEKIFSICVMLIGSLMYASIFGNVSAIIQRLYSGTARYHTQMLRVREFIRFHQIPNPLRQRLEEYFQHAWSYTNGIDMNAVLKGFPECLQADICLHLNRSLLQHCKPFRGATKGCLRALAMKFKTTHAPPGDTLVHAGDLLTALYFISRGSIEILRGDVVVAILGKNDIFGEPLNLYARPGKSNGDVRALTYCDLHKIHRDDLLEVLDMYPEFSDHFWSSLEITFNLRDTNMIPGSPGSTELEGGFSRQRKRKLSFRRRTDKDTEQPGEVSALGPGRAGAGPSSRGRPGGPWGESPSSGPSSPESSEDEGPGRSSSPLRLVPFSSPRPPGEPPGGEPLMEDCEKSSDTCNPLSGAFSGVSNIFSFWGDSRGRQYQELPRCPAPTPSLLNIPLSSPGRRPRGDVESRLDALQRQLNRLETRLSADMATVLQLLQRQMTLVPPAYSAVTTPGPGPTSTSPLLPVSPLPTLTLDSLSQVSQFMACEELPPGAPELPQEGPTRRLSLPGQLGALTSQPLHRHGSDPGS
row,Compound,"hERG current change (%, negative = inhibition) at 10uM [%]"
1,COc1ccccc1C(=O)NCCNc1nc2cc(C)cc(C)c2cc1C#N,13.3
2,CS(=O)(=O)N1CCN(CCN2C(=O)c3cccc4cccc(c34)C2=O)CC1,7.17
3,CSc1ccc(CN(C)CC(=O)NCc2ccc(F)cc2)cc1,-70.1
4,Cc1c(Cl)c([N+](=O)[O-])nn1CC(=O)N1CCN(C23CC4CC(CC(C4)C2)C3)CC1,19.9
5,O=C(NCc1cccs1)c1nc2c(nnn2Cc2ccccc2Cl)c(=O)[nH]1,5.42
6,O=C1C2C3C=CC(C4CC34)C2C(=O)N1CCc1ccccc1 (stereo not drawn),3.23
7,CC(c1nc2ccccc2c(=O)[nH]1)N1CCN(C)CC1 (stereo not drawn),-5.2
8,CCOc1ccc(C2C(C#N)=C(N)SC(N)=C2C#N)cc1OCC,13.5
9,CCCCSCCCNC(=O)CCCN1C(=O)c2ccccc2Sc2ncccc21,-27.6
10,NC(N)=N/N=C/c1ccc(OS(=O)(=O)c2ccccc2)cc1,-55.6
11,O=C(CCN1CCN(S(=O)(=O)c2ccc(F)cc2)CC1)Nc1ccccc1F,-8.34
12,O=C1CC2(CCN(C(=O)C3CC(=O)N(c4ccc(F)cc4)C3)CC2)Oc2ccccc21 (stereo not drawn),-78.7
13,CCN(CC)CCNC(=O)Cn1cnc2sc(C)c(S(=O)(=O)N3CC(C)CC(C)C3)c2c1=O (stereo not drawn),24.8
14,C[C@@H](C(=O)NCc1ccc(S(C)(=O)=O)cc1)[C@@H]1C[C@@]1(C)[C@@H](NC(=O)OCc1ccccc1)c1ccccc1,-75.1
15,CCN1CCN(c2ccc(S(=O)(=O)N3CCOCC3)cc2NC(=O)/C=C/c2ccc(C)cc2)CC1,-46
16,Cc1ccc(S(=O)(=O)N2CCN(C)CC2)c2nsnc12,24.1
17,CC1CCC(C(C)C)C(OC(=O)C[n+]2cccc(C(N)=O)c2)C1.[Cl-] (stereo not drawn),7.66
18,CCOc1ccc(S(=O)(=O)NCCC(=O)N2CCN(Cc3ccccc3)CC2)cc1,-54.2
19,Cc1ccnc(NC(=O)CN(C)S(=O)(=O)c2cccc3nsnc23)c1,7.8
20,Cc1ccc(C(=O)N/C(=C\c2cccnc2)C(=O)N2CCCC2)cc1,-1.72

row,Compound,"hERG current change (%, negative = inhibition) at 10uM [%]"
1,Cc1sc2ncnc(N3CCCCC3)c2c1C,-11.9
2,CCOC(=O)C1CCCC(NS(=O)(=O)c2ccc(NC(C)=O)cc2)C1 (stereo not drawn),-2.41
3,Brc1c(CSc2nc3ccccc3o2)nc2ncccn12,-51.8
4,CC(=O)c1c(N2CCN(c3cccc(Cl)c3)CC2)nc(=S)n(-c2ccccc2)c1C,-68.8
5,COCCNC(=O)c1cc(-c2ccccc2)n(CC2CC(c3ccc(OC)cc3)=NO2)n1 (stereo not drawn),-10.7
6,O=C(CSc1nnc2scc(-c3ccc(Cl)cc3)n12)NCc1ccco1,-15.9
7,COc1ccc(/C=N/NC(=O)CC(=O)NC2CCCCC2)cc1,5.89
8,CCCC(c1nnnn1Cc1ccco1)N1CCN(C(=O)c2ccco2)CC1.Cl (stereo not drawn),-11.8
9,CC(C)c1ccc(/C=N\NC(=O)c2ccc(Cn3cccn3)o2)cc1,-42
10,CC(=O)c1ccc(N2CCN(C(=O)c3cc(-c4ccncc4)nc4ccc(Br)cc34)CC2)cc1,-42
11,CC(NC(=O)Cc1ccc(NS(=O)(=O)c2cccc(C(F)(F)F)c2)cc1)c1ccccn1 (stereo not drawn),-7.55
12,COc1ccc(N2CCN(C(=O)Nc3ccccc3Cl)CC2)cc1,4.49
13,CCOC(=O)c1cc2c(ccn2-c2ccc(F)cc2)n1CC(=O)N1CCN(C(=O)c2ccco2)CC1,-26.1
14,Cc1nnn(C23CC4CC(CC(C4)C2)C3)n1,7.98
15,CCn1c(SCC(=O)Nc2nonc2C)nnc1-c1ccoc1C,-1.18
16,Cc1nccn1-c1ccc(C(F)(F)F)cc1[N+](=O)[O-],11.2
17,O=C(C[C@H]1C(=O)N(C2CCCCC2)C[C@@H]1Cc1ccccc1)Nc1ccccc1,-27.4
18,CCN(CC)C(=O)C1CCCN(C/C=C/c2ccccc2[N+](=O)[O-])C1 (stereo not drawn),-33
19,COc1c(C)cc(C(=O)C2CCCN(Cc3ccccn3)C2)cc1C (stereo not drawn),-16.5
20,O=C(CC(C(=O)O)C1CCCO1)Nc1cccc(C(F)(F)F)c1 (stereo not drawn),5.84

row,Compound,"hERG current change (%, negative = inhibition) at 10uM [%]"
1,CCCCCn1c(N)c(-c2nc3ccccc3s2)c2c([N+](=O)[O-])nn(CC)c(=O)c21,5.78
2,CCN(CC(=O)NCc1ccc(F)cc1)CC(=O)Nc1ccc(S(=O)(=O)N2CCCC2)cc1,-22.8
3,Cc1cc(C(=O)N2CCN(c3ccc([N+](=O)[O-])cc3)CC2)c(C)o1,-73.5
4,O=C(NCC1CCCO1)c1cccc(NC(=O)c2ccco2)c1 (stereo not drawn),0.813
5,N=c1c(S(=O)(=O)c2ccccc2)cc2c(=O)n3ccccc3nc2n1CC1CCCO1 (stereo not drawn),-34
6,CC(C)OCCCn1c(=N)c(C(N)=S)cc2c(=O)n3ccccc3nc21,-81.5
7,CCC(=O)Nc1cccc(-c2nc3ccc(C)cc3o2)c1,-13.4
8,CCN1CCN(c2ccc(NC(=O)c3cc4ccccc4cc3OC)cc2C)CC1,-48.7
9,O=C(c1c(Cl)cccc1Cl)N1CCN(c2cccc3[nH]ccc23)CC1,22.3
10,CC1CCCC(C)N1CCCNC(=O)Cn1cc2c(n1)CCCC2 (stereo not drawn),-3.99
11,COc1cc(C2C(C(=O)c3cccs3)=C(O)C(=O)N2CCN2CCOCC2)cc(OC)c1OC (stereo not drawn),14.3
12,Cc1nc2cc(C(F)(F)F)ccc2n1C1CCN(CC(=O)NC(C)(C)C)CC1,-19.4
13,CC[n+]1c(/C=C2/C=C(C)CC(C)(C)C2)sc2ccc(OC)cc21.Cc1ccc(S(=O)(=O)[O-])cc1,-68.7
14,C=CCn1c(SCc2ccc(C(=O)NCCO)cc2)nc2sc(C)c(C)c2c1=O,-61.6
15,Cc1ccccc1Nc1nc(N)nc(CCl)n1,10.5
16,O=C(NCCS(=O)(=O)N1CCN(c2cccc(Cl)c2)CC1)c1ccco1,-73.8
17,COc1ccc(N(C(C)C(=O)N/N=C/c2ccc(OCC(C)C)cc2)S(C)(=O)=O)cc1 (stereo not drawn),-9.12
18,Cc1ccc2oc(=O)c(/C=C(\O)C(C)(C)C)nc2c1,17.1
19,Cc1ccc(CC(=O)NCCc2ccc(S(N)(=O)=O)cc2)cc1,5.87
20,CN(C)Cc1nc2c([nH]1)c(=O)n(C)c(=O)n2C,-0.353
